The record followed here is the supplement of paper PMC7261846.

This assay concerns Candida albicans SNY425 biofilm. Put plainly: biofilm OD600 with compound plus antifungal (OD600 (absorbance)); higher = more biofilm remaining.
Setting [1] is: assay detail: disruption of 24-h mature biofilm (compound + antifungal for a second 24 h).
[2] abbreviates: assay detail: sustained inhibition (compound + antifungal during 90-min adherence and 24-h growth).

Counter-ions that a name gives are not always drawn. ± gives the uncertainty stated by the source.

On to `CCCCC[C@H](CC(=O)NO)C(=O)N[C@H](C(=O)N1CCC[C@H]1CO)C(C)C` [Actinonin] + C[C@@H]1[C@H](O)[C@@H](C)/C=C/C=C/C=C/C=C/C=C/C=C/C=C/[C@H](O[C@@H]2O[C@H](C)[C@@H](O)[C@H](N)[C@@H]2O)C[C@@H]2O[C@](O)(C[C@@H](O)C[C@@H](O)[C@H](O)CC[C@@H](O)C[C@@H](O)CC(=O)O[C@H]1C)C[C@H](O)[C@H]2C(=O)O [amphotericin B] (first compound 12.5 µM), for which the “biofilm OD600” value runs as follows: under setting [1], 0.255 ± 0.017; under setting [2], 0.191 ± 0.0077.

Take `CO[C@@H]1[C@H](OC(=O)/C=C/C=C/C=C/C=C/C(=O)O)CC[C@]2(CO2)[C@H]1[C@@]1(C)O[C@@H]1CC=C(C)C` [Fumagillin] + C[C@@H]1[C@H](O)[C@@H](C)/C=C/C=C/C=C/C=C/C=C/C=C/C=C/[C@H](O[C@@H]2O[C@H](C)[C@@H](O)[C@H](N)[C@@H]2O)C[C@@H]2O[C@](O)(C[C@@H](O)C[C@@H](O)[C@H](O)CC[C@@H](O)C[C@@H](O)CC(=O)O[C@H]1C)C[C@H](O)[C@H]2C(=O)O [amphotericin B] (first compound 12.5 µM): the “biofilm OD600” value reads like this: under setting [1], 0.264 ± 0.0097; under setting [2], 0.185 ± 0.0052.

As for `O=C(NCCCCN1CCOCC1)c1cc2ccccc2o1` + OC(Cn1cncn1)(Cn1cncn1)c1ccc(F)cc1F [fluconazole] (first compound 12.5 µM), the “biofilm OD600” value runs as follows: under setting [1], 0.258 ± 0.0098; under setting [2], 0.158 ± 0.008.

Consider `CNC(=O)[C@H](Cc1c[nH]c2ccccc12)NC(=O)[C@@H](CC(=O)NO)CC(C)C` + C[C@@H]1[C@H](O)[C@@H](C)/C=C/C=C/C=C/C=C/C=C/C=C/C=C/[C@H](O[C@@H]2O[C@H](C)[C@@H](O)[C@H](N)[C@@H]2O)C[C@@H]2O[C@](O)(C[C@@H](O)C[C@@H](O)[C@H](O)CC[C@@H](O)C[C@@H](O)CC(=O)O[C@H]1C)C[C@H](O)[C@H]2C(=O)O [amphotericin B] (first compound 12.5 µM), for which the “biofilm OD600” value by setting is: under setting [1], 0.281 ± 0.01; under setting [2], 0.194 ± 0.0098.

As to `Cc1cccc(C)c1OCC(=O)N[C@@H](Cc1ccccc1)[C@@H](O)C[C@H](Cc1ccccc1)NC(=O)[C@H](C(C)C)N1CCCNC1=O` [lopinavir] + CC[C@H](C)C[C@H](C)CCCCCCCCC(=O)N[C@H]1C[C@@H](O)[C@@H](NCCN)NC(=O)[C@@H]2[C@@H](O)CCN2C(=O)[C@H]([C@H](O)CCN)NC(=O)[C@H]([C@H](O)[C@@H](O)c2ccc(O)cc2)NC(=O)[C@@H]2C[C@@H](O)CN2C(=O)[C@H]([C@@H](C)O)NC1=O [caspofungin] (first compound 12.5 µM), the “biofilm OD600” value stood at 0.153 ± 0.0047 under setting [1] and 0.0941 ± 0.0079 under setting [2].

As to `Cc1cccc(C)c1OCC(=O)N[C@@H](Cc1ccccc1)[C@@H](O)C[C@H](Cc1ccccc1)NC(=O)[C@H](C(C)C)N1CCCNC1=O` [lopinavir] + C[C@@H]1[C@H](O)[C@@H](C)/C=C/C=C/C=C/C=C/C=C/C=C/C=C/[C@H](O[C@@H]2O[C@H](C)[C@@H](O)[C@H](N)[C@@H]2O)C[C@@H]2O[C@](O)(C[C@@H](O)C[C@@H](O)[C@H](O)CC[C@@H](O)C[C@@H](O)CC(=O)O[C@H]1C)C[C@H](O)[C@H]2C(=O)O [amphotericin B] (first compound 12.5 µM), the “biofilm OD600” value reads like this: under setting [1], 0.246 ± 0.0051; under setting [2], 0.14 ± 0.015.

Turning to `CSCCC(C=O)NC(=O)C(CC(C)C)NC(=O)[C@H](CC(C)C)NC(C)=O` (stereo partly drawn) [Calpain Inhibitor II (ALLM)] + C[C@@H]1[C@H](O)[C@@H](C)/C=C/C=C/C=C/C=C/C=C/C=C/C=C/[C@H](O[C@@H]2O[C@H](C)[C@@H](O)[C@H](N)[C@@H]2O)C[C@@H]2O[C@](O)(C[C@@H](O)C[C@@H](O)[C@H](O)CC[C@@H](O)C[C@@H](O)CC(=O)O[C@H]1C)C[C@H](O)[C@H]2C(=O)O [amphotericin B] (first compound 12.5 µM), the “biofilm OD600” value is 0.247 ± 0.0052 under setting [1] and 0.193 ± 0.0094 under setting [2].

For `Nc1ccc(CC(CC(=O)O)C(=O)O)cc1` [4-Amino-D, L-benzylsuccinic acid] + CC[C@H](C)C[C@H](C)CCCCCCCCC(=O)N[C@H]1C[C@@H](O)[C@@H](NCCN)NC(=O)[C@@H]2[C@@H](O)CCN2C(=O)[C@H]([C@H](O)CCN)NC(=O)[C@H]([C@H](O)[C@@H](O)c2ccc(O)cc2)NC(=O)[C@@H]2C[C@@H](O)CN2C(=O)[C@H]([C@@H](C)O)NC1=O [caspofungin] (first compound 12.5 µM), the “biofilm OD600” value under setting [1] is 0.295 ± 0.016 and the “biofilm OD600” value under setting [2] was 0.187 ± 0.0071.

For `CC1CNc2c(cccc2S(=O)(=O)N[C@@H](CCCNC(=N)N)C(=O)N2CC[C@@H](C)C[C@@H]2C(=O)O)C1` (stereo partly drawn) [Argatroban] + OC(Cn1cncn1)(Cn1cncn1)c1ccc(F)cc1F [fluconazole] (first compound 12.5 µM), the “biofilm OD600” value runs as follows: under setting [1], 0.286 ± 0.011; under setting [2], 0.113 ± 0.0066.

For `CC(C)c1nc(CN(C)C(=O)N[C@H](C(=O)N[C@@H](Cc2ccccc2)C[C@H](O)[C@H](Cc2ccccc2)NC(=O)OCc2cncs2)C(C)C)cs1` [ritonavir] + C[C@@H]1[C@H](O)[C@@H](C)/C=C/C=C/C=C/C=C/C=C/C=C/C=C/[C@H](O[C@@H]2O[C@H](C)[C@@H](O)[C@H](N)[C@@H]2O)C[C@@H]2O[C@](O)(C[C@@H](O)C[C@@H](O)[C@H](O)CC[C@@H](O)C[C@@H](O)CC(=O)O[C@H]1C)C[C@H](O)[C@H]2C(=O)O [amphotericin B] (first compound 12.5 µM), the “biofilm OD600” value runs as follows: under setting [1], 0.246 ± 0.0053; under setting [2], 0.146 ± 0.0034.

On to `CC[C@H](C)[C@H](N)C(=O)N1CCSC1` [P32/98 hemifumarate salt] + OC(Cn1cncn1)(Cn1cncn1)c1ccc(F)cc1F [fluconazole] (first compound 12.5 µM), for which the “biofilm OD600” value under setting [1] turned out to be 0.249 ± 0.0087 and the “biofilm OD600” value under setting [2] was 0.128 ± 0.0045.

Turning to `Cc1c(O)cccc1C(=O)N[C@@H](CSc1ccccc1)[C@H](O)CN1C[C@H]2CCCC[C@H]2C[C@H]1C(=O)NC(C)(C)C` [nelfinavir] + OC(Cn1cncn1)(Cn1cncn1)c1ccc(F)cc1F [fluconazole] (first compound 12.5 µM), the “biofilm OD600” value under setting [1] came out at 0.255 ± 0.0099 and the “biofilm OD600” value under setting [2] was determined as 0.121 ± 0.018.

Take `CCCC[C@@H](C=O)NC(=O)[C@H](CC(C)C)NC(=O)OCc1ccccc1` [Calpeptin] + CC[C@H](C)C[C@H](C)CCCCCCCCC(=O)N[C@H]1C[C@@H](O)[C@@H](NCCN)NC(=O)[C@@H]2[C@@H](O)CCN2C(=O)[C@H]([C@H](O)CCN)NC(=O)[C@H]([C@H](O)[C@@H](O)c2ccc(O)cc2)NC(=O)[C@@H]2C[C@@H](O)CN2C(=O)[C@H]([C@@H](C)O)NC1=O [caspofungin] (first compound 12.5 µM): the “biofilm OD600” value came to 0.263 ± 0.0082 under setting [1] and 0.174 ± 0.0085 under setting [2].

Consider `CC(C)CN(C[C@@H](O)[C@H](Cc1ccccc1)NC(=O)O[C@H]1CCOC1)S(=O)(=O)c1ccc(N)cc1` [amprenavir] + CC[C@H](C)C[C@H](C)CCCCCCCCC(=O)N[C@H]1C[C@@H](O)[C@@H](NCCN)NC(=O)[C@@H]2[C@@H](O)CCN2C(=O)[C@H]([C@H](O)CCN)NC(=O)[C@H]([C@H](O)[C@@H](O)c2ccc(O)cc2)NC(=O)[C@@H]2C[C@@H](O)CN2C(=O)[C@H]([C@@H](C)O)NC1=O [caspofungin] (first compound 12.5 µM), for which the “biofilm OD600” value worked out at 0.271 ± 0.014 under setting [1] and 0.201 ± 0.013 under setting [2].

Regarding `C[C@]1(Cn2ccnn2)[C@H](C(=O)O)N2C(=O)C[C@H]2S1(=O)=O` [Tazobactam] + OC(Cn1cncn1)(Cn1cncn1)c1ccc(F)cc1F [fluconazole] (first compound 12.5 µM), the “biofilm OD600” value under setting [1] was found to be 0.283 ± 0.011 and the “biofilm OD600” value under setting [2] worked out at 0.12 ± 0.0072.

As to `O=C(O[C@@H]1Cc2c(O)cc(O)cc2O[C@@H]1c1cc(O)c(O)c(O)c1)c1cc(O)c(O)c(O)c1` [Epigallocatechin gallate] + C[C@@H]1[C@H](O)[C@@H](C)/C=C/C=C/C=C/C=C/C=C/C=C/C=C/[C@H](O[C@@H]2O[C@H](C)[C@@H](O)[C@H](N)[C@@H]2O)C[C@@H]2O[C@](O)(C[C@@H](O)C[C@@H](O)[C@H](O)CC[C@@H](O)C[C@@H](O)CC(=O)O[C@H]1C)C[C@H](O)[C@H]2C(=O)O [amphotericin B] (first compound 12.5 µM), the “biofilm OD600” value is, setting by setting: under setting [1], 0.27 ± 0.017; under setting [2], 0.231 ± 0.014.

Turning to `O=C(O)CNC(=O)C(CS)Cc1ccccc1` (racemic) [DL-Thiorphan] + CC[C@H](C)C[C@H](C)CCCCCCCCC(=O)N[C@H]1C[C@@H](O)[C@@H](NCCN)NC(=O)[C@@H]2[C@@H](O)CCN2C(=O)[C@H]([C@H](O)CCN)NC(=O)[C@H]([C@H](O)[C@@H](O)c2ccc(O)cc2)NC(=O)[C@@H]2C[C@@H](O)CN2C(=O)[C@H]([C@@H](C)O)NC1=O [caspofungin] (first compound 12.5 µM), the “biofilm OD600” value reads like this: under setting [1], 0.262 ± 0.013; under setting [2], 0.163 ± 0.0098.

Regarding `C[C@H](CS)C(=O)N1CCC[C@H]1C(=O)O` [Captopril] + C[C@@H]1[C@H](O)[C@@H](C)/C=C/C=C/C=C/C=C/C=C/C=C/C=C/[C@H](O[C@@H]2O[C@H](C)[C@@H](O)[C@H](N)[C@@H]2O)C[C@@H]2O[C@](O)(C[C@@H](O)C[C@@H](O)[C@H](O)CC[C@@H](O)C[C@@H](O)CC(=O)O[C@H]1C)C[C@H](O)[C@H]2C(=O)O [amphotericin B] (first compound 12.5 µM), the “biofilm OD600” value under setting [1] was determined as 0.285 ± 0.011 and the “biofilm OD600” value under setting [2] is 0.214 ± 0.0071.

As for `N=C(N)Nc1ccc(C(=O)Oc2ccc3cc(C(=N)N)ccc3c2)cc1` [Nafamostat mesylate] + CC[C@H](C)C[C@H](C)CCCCCCCCC(=O)N[C@H]1C[C@@H](O)[C@@H](NCCN)NC(=O)[C@@H]2[C@@H](O)CCN2C(=O)[C@H]([C@H](O)CCN)NC(=O)[C@H]([C@H](O)[C@@H](O)c2ccc(O)cc2)NC(=O)[C@@H]2C[C@@H](O)CN2C(=O)[C@H]([C@@H](C)O)NC1=O [caspofungin] (first compound 12.5 µM), the “biofilm OD600” value is, setting by setting: under setting [1], 0.25 ± 0.0081; under setting [2], 0.162 ± 0.012.
